Our source for the Potency values is PubChem BioAssay (Tox21).

Records with an inconclusive call do not appear. The source made the active and inactive calls. Unless noted, calls come from the whole dose curve.

Experiment [1] is described as follows: Nuclear factor erythroid 2-related factor 2/antioxidant responsive element (Nrf2/ARE) small molecule agonists: qHTS cell viability counter screen in human keratinocytes (AID 1919968; active = well fitted curve in the direction sought with a large enough effect in the repeat runs; an effect the other way counts as inactive or inconclusive; note: nearly all actives have a fitted effect of over 55% in size). In a few lines:
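CellTiter-Fluor fluorescence, read 1 h after reagent, gave viability in the same wells as the ARE-luciferase assay. KeratinoSens cells (1,500/well) had 23 h compound exposure at 37 C/5% CO2 following 5 h plating.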
(Quantitative high-throughput screening tests each substance at several concentrations.)

The nature of experiment [2]: Nuclear factor erythroid 2-related factor 2/antioxidant responsive element (Nrf2/ARE) small molecule agonists: luciferase reporter gene qHTS assay in human keratinocytes (AID 1919969). Note: nearly all actives have a fitted effect of over 35% in size. Note: potency is the fitted concentration of half-maximal effect.
Experiment [3] deals with Gonadotropin-releasing hormone receptor (Homo sapiens) (UniProt P30968). The experiment is described as follows: Human gonadotropin-releasing hormone receptor (GnRHR) small molecule agonists, calcium flux assay in GnRHR-HEK293 cells (AID 1920063). Note: nearly all actives have a fitted effect of over 35% in size. The method in brief:
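Agonist mode: compounds at 15 concentrations, in triplicate, went onto calcium dye-loaded GnRHR-HEK293 cells. Intracellular calcium was then followed as 480/540 nm fluorescence at 1 s intervals over 3 min.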
(In general: Calcium assays in cells follow changes in intracellular calcium, usually with a dye or a luminescent sensor.)

Experiment [4] addresses KiSS-1 receptor (Homo sapiens) (UniProt Q969F8). The experiment is described as follows: Human kisspeptin (KISS1R) small molecule agonists, calcium flux assay in KISS1R-HEK293 cells (AID 1920064; active = well fitted curve in the direction sought with a large enough effect in the repeat runs; an effect the other way counts as inactive or inconclusive). The method in brief: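 Agonist mode: intracellular calcium rise tracked at 1 s intervals over 3 min (480/540 nm) immediately after compound addition to dye-loaded KISS1R-HEK293 stable cells. Each compound tested at 15 concentrations in triplicate.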

A short description of experiment [5]: G protein-coupled receptor (GPCR) small molecule agonists, calcium flux assay: HEK293 wild type cell line counter screen (AID 1920065). The method in brief: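 Calcium flux counter screen: compound added in agonist mode at 15 concentrations in triplicate to dye-loaded parental HEK293 cells. Fluorescence (480/540) read kinetically for 3 min; ATP served as positive control.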

The nature of experiment [6]: p53 small molecule agonists, cell-based qHTS assay with human liver microsomes (AID 1963577). The method in brief:
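Fluorescence of the beta-lactamase reporter in p53RE-bla cells, detected with LiveBLAzer substrate (2 h, room temperature, dark), served as the read-out after 16 h compound exposure at 37 C with human liver microsomes and NADPH, each 0.5 mg/mL final.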

Experiment [7] can be described thus: p53 small molecule agonists, cell-based qHTS assay with rat liver microsomes (AID 1963578). The method in brief: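 Cells carrying a p53 response element–beta-lactamase reporter were plated and rested 5 h, then dosed with compound in DMSO plus rat liver microsomes and NADPH, each at 0.5 mg/mL final. After 16 h at 37 C, LiveBLAzer substrate was added for 2 h.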

Experiment [8] in a line: p53 small molecule agonists, cell-based qHTS assay with human liver microsomes: qHTS cell viability counter screen (AID 1963579). Note: nearly all actives have a fitted effect of over 45% in size. In a few lines: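 Cytotoxicity counter screen: p53RE-bla, 4,000 cells/well; 5 h settle, 37 C/5% CO2; cpd + HLM 0.5 mg/mL + NADPH 0.5 mg/mL (final); 16 h, 37 C; CellTiter-Glo, 30 min RT, luminescence.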
A short description of experiment [9]: p53 small molecule agonists, cell-based qHTS assay with rat liver microsomes: qHTS cell viability counter screen (AID 1963580). Note: nearly all actives have a fitted effect of over 45% in size. The method in brief: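 Cytotoxicity counter screen: intracellular ATP measured by CellTiter-Glo luminescence in the same wells as the beta-lactamase reporter read, on HCT-116 p53RE-bla cells exposed 16 h at 37 C to compounds with rat liver microsomes and NADPH, each 0.5 mg/mL final.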

Experiment [10] is described as follows: p53 small molecule agonists, cell-based qHTS assay: qHTS cell viability counter screen (AID 1963581). Note: nearly all actives have a fitted effect of over 45% in size. In a few lines: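 Counter screen read by CellTiter-Glo luminescence (ATP content, 30 min at room temperature), run in the same wells as the beta-lactamase reporter read. HCT-116 p53RE-bla cells saw compounds for 16 h at 37 C.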
Experiment [11] can be described thus: p53 small molecule agonists, cell-based qHTS assay (AID 1963582; active = well fitted activation curve with a large enough effect in the signal ratio in the repeat runs, not every such curve was filed as active; the % refers to the signal ratio). The method in brief: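 Read-out is beta-lactamase FRET fluorescence after 2 h at room temperature with LiveBLAzer B/G substrate. p53 response element-bla cells were treated 16 h at 37 C with compounds in DMSO, added 5 h after seeding.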
Experiment [12] has as its target 5-hydroxytryptamine receptor 2A (Homo sapiens) (UniProt P28223). The experiment is described as follows: 5-hydroxytryptamine receptor 2A (HTR2A) small molecule antagonists, cell-based qHTS assay (AID 1963586). Note: nearly all actives have a fitted effect of over 45% in size. The method in brief:
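CHO cells stably expressing human HTR2A were plated for 18 h at 37 C, then loaded with calcium dye for 1 h. Compounds were preincubated 5 min at room temperature before DOI (4 nM solution) was added. Kinetic fluorescence was read for 3 min.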

The target is the same in experiment [13]. The experiment is described as follows: 5-hydroxytryptamine receptor 2A (HTR2A) small molecule agonists, cell-based qHTS assay (AID 1963587). Note: nearly all actives have a fitted effect of over 30% in size. The method in brief: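 CHO cells stably expressing human HTR2A, plated 18 h, loaded with calcium dye 1 h at 37 C. Agonist mode: compounds added and intracellular calcium fluorescence recorded kinetically for 2 min at 1 sec intervals.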

Experiment [14] concerns the target Muscarinic acetylcholine receptor M1 (Homo sapiens) (UniProt P11229). The experiment is described as follows: Cholinergic receptor muscarinic 1 (CHRM1) small molecule antagonists, cell-based qHTS assay (AID 1963588). Note: nearly all actives have a fitted effect of over 40% in size. In a few lines:
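Compounds were tested at 15 concentrations in three independent runs. Dye-loaded CHRM1-CHO cells were exposed 5 min at room temperature before stimulation by acetylcholine added at 50nM. Intracellular calcium was read kinetically on FDSS for 3 min.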

Experiment [15] shares this target. The experiment is described as follows: Cholinergic receptor muscarinic 1 (CHRM1) small molecule agonists, cell-based qHTS assay (AID 1963589). Note: nearly all actives have a fitted effect of over 35% in size. The method in brief: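 Agonist-mode calcium-flux screen: compounds at 15 concentrations, three independent runs, were pin-transferred onto dye-loaded human CHRM1-CHO cells. Fluorescence was then recorded kinetically every second over minutes.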

Experiment [16] can be described thus: cAMP Responsive Elements (CRE) small molecule agonists, cell-based qHTS assay (AID 1963590). The method in brief:
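Agonist mode: compound added to CRE-bla HEK 293T cells (2,000/well, 18 h after plating) for 3 h at 37 C/5% CO2. Reporter activity detected via FRET beta-lactamase substrate, 2 h room-temperature loading.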

In experiment [17] the target is Beta-2 adrenergic receptor (Homo sapiens) (UniProt P07550). The experiment is described as follows: Adrenergic beta2 receptor (ADRB2) small molecule antagonists, cell-based qHTS assay (AID 1963592). Note: series mostly up to about 92 µM; nearly all actives have a fitted effect of over 50% in size. The method in brief:
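Assay format: CHO-ADRB2 cells, 18-20hr seeding at 37C/5% CO2, then compound plus 1nM isoproterenol agonist mix for 0.5hr RT. Homogeneous time-resolved fluorescence cAMP detection after 1hr, expressed as 665/615 nm ratio.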

For experiment [18], the target named is D(2) dopamine receptor (Homo sapiens) (UniProt P14416). The experiment is described as follows: Dopamine D2 receptor (DRD2) small molecule agonists, cell-based qHTS assay (AID 1963594). Note: nearly all actives have a fitted effect of over 35% in size. In a few lines:
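HEK293 cells stably expressing human DRD2, pre-treated with PDE inhibitor Ro20-1724 (0.1 mM final) and compound 10 min at room temperature, then stimulated with NKH477 (200nM […]) for 30 min. cAMP read by HTRF (665/620 nm).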

For experiment [19] the target is unchanged. The experiment is described as follows: Dopamine D2 receptor (DRD2) small molecule antagonists, cell-based qHTS assay (AID 1963595; active = well fitted inhibition curve with a large enough effect in the signal ratio in the repeat runs, with a control signal flat; the % refers to the signal ratio). The method in brief:
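Human DRD2 antagonist qHTS measuring cAMP by HTRF. The cells are exposed to compound for 10 min, then to NKH477 (200 nM) and quinpirole (12 nM) for 30 min at RT, with Ro20-1724 (0.1 mM) present throughout.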

A short description of experiment [20]: cAMP Responsive Elements (CRE) small molecule antagonists, cell-based qHTS assay (AID 1963591; active = well fitted inhibition curve with a large enough effect in the signal ratio in the repeat runs, not every such curve was filed as active; the % refers to the signal ratio). In a few lines:
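Antagonist mode: compounds are added alongside the adenylyl cyclase activator NKH477 (0.25 uM final) to CRE-bla HEK293T cells for 3 h. LiveBLAzer FRET substrate, 2 h at room temperature, reports bla expression.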

Sequence of 5-hydroxytryptamine receptor 2A (Homo sapiens) (P28223 whole entry, looked up): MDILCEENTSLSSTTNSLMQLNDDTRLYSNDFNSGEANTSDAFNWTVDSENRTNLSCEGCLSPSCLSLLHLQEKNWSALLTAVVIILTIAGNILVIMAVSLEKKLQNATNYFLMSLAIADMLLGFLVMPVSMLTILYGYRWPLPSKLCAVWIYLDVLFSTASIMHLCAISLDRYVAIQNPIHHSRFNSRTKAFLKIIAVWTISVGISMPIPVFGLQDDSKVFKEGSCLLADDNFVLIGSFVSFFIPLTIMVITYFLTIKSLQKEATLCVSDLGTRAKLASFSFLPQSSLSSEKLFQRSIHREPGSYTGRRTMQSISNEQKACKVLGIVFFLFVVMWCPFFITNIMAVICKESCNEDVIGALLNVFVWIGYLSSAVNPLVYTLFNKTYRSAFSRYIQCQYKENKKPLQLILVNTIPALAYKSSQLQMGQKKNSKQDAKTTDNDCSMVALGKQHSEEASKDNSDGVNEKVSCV
Sequence of Beta-2 adrenergic receptor (Homo sapiens) (P07550 whole entry, looked up): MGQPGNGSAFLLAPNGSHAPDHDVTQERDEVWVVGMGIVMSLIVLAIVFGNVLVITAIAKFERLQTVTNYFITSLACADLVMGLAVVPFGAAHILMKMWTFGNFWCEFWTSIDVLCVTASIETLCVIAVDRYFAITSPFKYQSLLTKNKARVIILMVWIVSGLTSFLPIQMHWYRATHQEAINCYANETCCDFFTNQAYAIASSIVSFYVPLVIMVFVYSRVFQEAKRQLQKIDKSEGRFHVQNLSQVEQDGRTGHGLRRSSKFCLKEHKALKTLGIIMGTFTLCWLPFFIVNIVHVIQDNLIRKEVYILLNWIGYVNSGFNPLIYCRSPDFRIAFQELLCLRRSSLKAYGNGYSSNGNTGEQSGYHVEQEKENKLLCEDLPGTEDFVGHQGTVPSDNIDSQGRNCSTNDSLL
Sequence of D(2) dopamine receptor (Homo sapiens) (P14416 whole entry, looked up): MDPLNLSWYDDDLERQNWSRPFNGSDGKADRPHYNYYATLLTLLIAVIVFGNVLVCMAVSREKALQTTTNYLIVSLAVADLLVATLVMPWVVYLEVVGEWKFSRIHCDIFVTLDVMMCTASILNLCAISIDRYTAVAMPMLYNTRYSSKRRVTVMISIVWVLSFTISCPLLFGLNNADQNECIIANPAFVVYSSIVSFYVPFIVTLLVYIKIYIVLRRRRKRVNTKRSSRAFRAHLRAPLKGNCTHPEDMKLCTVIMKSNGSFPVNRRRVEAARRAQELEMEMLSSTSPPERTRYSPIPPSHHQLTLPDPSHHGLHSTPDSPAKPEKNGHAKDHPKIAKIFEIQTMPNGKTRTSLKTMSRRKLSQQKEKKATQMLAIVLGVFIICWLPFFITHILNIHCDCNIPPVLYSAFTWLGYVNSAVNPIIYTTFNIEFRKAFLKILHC
Sequence of Muscarinic acetylcholine receptor M1 (Homo sapiens) (P11229 whole entry, looked up): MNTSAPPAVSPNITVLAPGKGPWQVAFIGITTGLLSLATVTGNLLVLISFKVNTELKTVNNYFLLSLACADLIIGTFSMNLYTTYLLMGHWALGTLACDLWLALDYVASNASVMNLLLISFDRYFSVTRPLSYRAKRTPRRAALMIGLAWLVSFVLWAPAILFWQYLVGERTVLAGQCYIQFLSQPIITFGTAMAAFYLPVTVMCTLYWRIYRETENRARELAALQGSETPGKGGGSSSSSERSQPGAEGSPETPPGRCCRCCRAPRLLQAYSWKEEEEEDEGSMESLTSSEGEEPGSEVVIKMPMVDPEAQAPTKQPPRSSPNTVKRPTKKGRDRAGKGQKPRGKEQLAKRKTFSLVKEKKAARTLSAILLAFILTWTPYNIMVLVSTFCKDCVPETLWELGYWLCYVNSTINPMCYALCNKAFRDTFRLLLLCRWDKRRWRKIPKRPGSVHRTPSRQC
Sequence of Gonadotropin-releasing hormone receptor (Homo sapiens) (P30968 whole entry, looked up): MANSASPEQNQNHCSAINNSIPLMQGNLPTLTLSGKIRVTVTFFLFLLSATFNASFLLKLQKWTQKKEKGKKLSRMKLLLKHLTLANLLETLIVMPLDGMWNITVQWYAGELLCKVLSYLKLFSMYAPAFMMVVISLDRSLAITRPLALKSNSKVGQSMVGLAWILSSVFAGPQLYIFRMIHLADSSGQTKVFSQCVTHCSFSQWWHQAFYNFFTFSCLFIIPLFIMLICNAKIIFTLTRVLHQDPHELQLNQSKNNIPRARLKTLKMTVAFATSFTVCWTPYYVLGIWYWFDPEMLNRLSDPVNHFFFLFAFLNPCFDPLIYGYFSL
Sequence of KiSS-1 receptor (Homo sapiens) (Q969F8 whole entry, looked up): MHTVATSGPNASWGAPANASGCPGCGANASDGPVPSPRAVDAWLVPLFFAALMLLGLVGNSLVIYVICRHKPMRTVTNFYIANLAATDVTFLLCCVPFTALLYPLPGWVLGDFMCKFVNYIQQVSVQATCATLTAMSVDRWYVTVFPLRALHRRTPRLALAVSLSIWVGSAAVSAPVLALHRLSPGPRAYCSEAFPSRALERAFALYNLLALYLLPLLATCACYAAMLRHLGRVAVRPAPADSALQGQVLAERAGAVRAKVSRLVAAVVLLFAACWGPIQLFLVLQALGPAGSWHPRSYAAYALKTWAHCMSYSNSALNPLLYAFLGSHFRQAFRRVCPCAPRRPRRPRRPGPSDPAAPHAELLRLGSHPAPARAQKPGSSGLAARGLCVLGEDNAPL

Turning to `O=S(=O)(O)c1ccc2cc(O)c(S(=O)(=O)O)cc2c1`, the Potency result in experiment [1], in [2], in [3], in [4], in experiment [5] and in [6] was “inactive” in each case. Further, the Potency result in [7], in [8], in experiment [9], in experiment [10], in experiment [11] and in [12] was “inactive” each time. Also, the Potency entry in experiment [13], in experiment [14], in experiment [15], in experiment [16], in experiment [17] and in experiment [18] was “inactive” throughout. In addition, in experiment [19], the Potency result was “inactive”.
Consider `CCCCCCOC(=O)c1ccccc1O`, for which the Potency entry in experiment [1], in experiment [2], in experiment [3], in [4], in [5] and in experiment [6] was “inactive” in each case. Moreover, the Potency entry in [7], in [8], in experiment [9], in experiment [10], in [11] and in [12] was “inactive” throughout. Further, the Potency result in experiment [13], in experiment [14], in experiment [15], in [16], in experiment [18] and in [19] was “inactive” throughout.
Turning to `CCCCCCCCCC/C=C/C#N`, the Potency result in [1], in experiment [2], in [3], in experiment [4], in experiment [5] and in experiment [6] was “inactive” throughout. The Potency result in [7], in experiment [8], in experiment [9], in experiment [10], in [11] and in experiment [12] was “inactive” each time. Further, the Potency result in [13], in experiment [14], in experiment [15], in experiment [16], in experiment [17] and in experiment [18] was “inactive” in each case. Besides, the Potency result in experiment [19] is “inactive”.
Take `CCOC(=O)CC(C(C)=O)C(C)=O`: the Potency entry in experiment [1], in experiment [2], in [3], in experiment [4], in [5] and in experiment [6] was “inactive” throughout. In addition, the Potency result in [7], in [8], in experiment [9], in experiment [10], in [11] and in experiment [12] was “inactive” each time. Also, the Potency entry in [13], in experiment [14], in experiment [15], in experiment [20], in [17] and in experiment [18] was “inactive” each time. Further, the Potency entry in experiment [19] is “inactive”.
Regarding `C=CCCC=C`, the Potency result in [1], in experiment [3], in [4], in experiment [5], in [6] and in [7] was “inactive” in each case. Further, the Potency entry in experiment [8], in experiment [9], in experiment [10], in experiment [11], in experiment [12] and in experiment [13] was “inactive” each time. Besides, the Potency result in experiment [14], in experiment [16], in [20], in experiment [17], in [18] and in experiment [19] was “inactive” in each case. In addition, the Potency in [2] is 70.5 µM (active).
For `CCN(CC)c1ccc(C=O)c(O)c1`, the Potency entry in experiment [1], in [2], in experiment [3], in experiment [4], in experiment [5] and in experiment [6] was “inactive” throughout. Besides, the Potency entry in experiment [7], in experiment [8], in experiment [9], in experiment [10], in [11] and in [12] was “inactive” each time. For the same compound, the Potency entry in [13], in [14], in [15], in experiment [20], in experiment [18] and in experiment [19] was “inactive” throughout.
`CC(C)S`: the Potency entry in experiment [1], in experiment [2], in [3], in experiment [4], in experiment [5] and in experiment [6] was “inactive” in each case. Also, the Potency result in [7], in [8], in [9], in experiment [10], in experiment [11] and in [12] was “inactive” each time. Besides, the Potency entry in experiment [13], in experiment [14], in experiment [15], in [20], in experiment [17] and in experiment [18] was “inactive” in each case.
